This is part of a sample that, as a whole, favours compounds with a hit. Of some 83,000 tested, about 20% had one in any assay.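 Method: cells in 96-well plates; compound added at one concentration; 48 h incubation; percent growth measured; values under 10 scored active.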 Values without a mark were called inactive. The source made the active and inactive calls.
System: HL-60(TB) leukemia
Experiment: NCI-60 one-dose screen, 48 h (100 = growth as untreated, 0 = no growth, -100 = all killed)
Conditions: 10 µM unless noted

Row | Compound | growth
1 | COc1ccc(N2CCN(c3ccc(NC4=C(Cl)C(=O)c5ncccc5C4=O)cc3)CC2)cc1 | 53%
2 | O=C(Nc1ccc(Oc2ccc(NC(=O)Nc3ccccc3Cl)cc2)cc1)Nc1ccccc1Cl | 51.7%
3 | CC(=O)OCC1CCCO1 (stereo not given) | 84.7%
4 | O=C(Nc1ccc(Br)cc1)Nc1cccc(Br)c1 | 5.54% (active)
5 | CC[C@H](C)[C@H](N)C(=O)O | 115%
6 | COc1ccc(/C=C2\CCCC3C2=Nc2ccccc2NC3c2ccc(OC)cc2)cc1 (stereo not given) | 78.2%
7 | O=[N+]([O-])CC(c1ccccc1)c1c[nH]c2ccccc12 (stereo not given) | 7.86% (active)
8 | CNCCCOc1c(Br)cc(CCNC(=O)/C(Cc2cc(Br)c(OC)c(Br)c2)=N/O)cc1Br | -57.1% (active)
9 | Cc1ccccc1NC(=O)c1cc2ccccc2cc1O | 0.175% (active)
10 | COc1ccc(Cl)cc1NC(=O)c1cc2c(n1C)-c1nc(NC(=O)C(C)C)sc1CC2 | 74.7%
11 | CN(C)c1ccc(C(=S)c2ccc(N(C)C)cc2)cc1 | 62.8%
12 | O=C(CCCCN1CCOCC1)Nc1ccc(Cn2nnc3c2C(=O)c2nnn(Cc4ccc(NC(=O)CCCCN5CCOCC5)cc4)c2C3=O)cc1 | -28.4% (active)
13 | COc1cc(C(=O)/C=C/c2c(C(F)(F)F)nc3ccccn23)cc(OC)c1OC | -9.98% (active)
14 | Cc1cc(N2CCN(c3ccnc4cc(Cl)ccc34)CC2)nc(N2CCOCC2)n1 | 69.5%
15 | O=C1c2cccc3c(-c4ccc5c(c4)ncn5C4CCCCC4)ccc(c23)C(=O)N1c1nc2ccccc2s1 | 76%
16 | COC1CC2CCC(C)C(O)(O2)C(=O)C(=O)N2CCCCC2C(=O)OC(C(C)CC2CCC(O)C(OC)C2)CC(=O)C(C)C=C(C)C(O)C(OC)C(=O)C(C)CC(C)/C=C/C=C/C=C1C (stereo not given) | 86.6%
17 | O=C1/C=C/[C@@H](O)[C@@H]2C[C@@H](O)C[C@H]2/C=C/CCC[C@H]([C@@H](O)CO)O1 | 101%
18 | Clc1nc(Cl)c2c3c(sc2n1)CCCC3 | -14.2% (active)
19 | Clc1nc(Cl)c2c(ncn2C/C=C\Cn2cnc3c(Cl)nc(Cl)nc32)n1 | -80.7% (active)
20 | COc1ccc(-c2n/c(=C\c3c(O)[nH]c4ccccc34)cc3c2=Nc2ccccc2-3)cc1 | -19.1% (active)
21 | COc1cc2c(cc1OC)C(CC1(O)CCCCC1)N(S(=O)(=O)c1ccc(C)cc1)CC2 (stereo not given) | -25% [100 µM] (active)
22 | NC(=O)c1ccc(Br)o1 | 96.8%
23 | COC(=O)c1ccc2c(c1)n(Cc1ccc3ccccc3c1)c[n+]2Cc1ccc2ccccc2c1 | -18.8% (active)
24 | Cc1ccc(S(=O)(=O)OC2COCOC2C(OS(=O)(=O)c2ccc(C)cc2)C2OCOCC2OS(=O)(=O)c2ccc(C)cc2)cc1 (stereo not given) | 106%
25 | CCn1cc(C(=O)O)c(=O)c2cc(F)c(N3CCN(CC(=O)Nc4ccccc4)C(C)C3)c(F)c21 (stereo not given) | 104%

Source: PubChem BioAssay (NCI)
